Laboratory results as given in PubChem BioAssay AID488940 (National Center for Advancing Translational Sciences (NCATS), 2010).
Active and inactive are the calls of the source. Calls come from the whole dose curve.

Each molecule was assayed against DNA repair nuclease/redox regulator APEX1 (Homo sapiens) (UniProt P27695) (assay: Radiotracer Incision Assay (RIA) for Inhibitors of Human Apurinic/apyrimidinic Endonuclease 1 (APE1)). Conditions: Recombinant APE1, radiolabeled AP-DNA incision, gel.
DNA repair nuclease/redox regulator APEX1 (Homo sapiens), sequence (P27695 whole entry, looked up): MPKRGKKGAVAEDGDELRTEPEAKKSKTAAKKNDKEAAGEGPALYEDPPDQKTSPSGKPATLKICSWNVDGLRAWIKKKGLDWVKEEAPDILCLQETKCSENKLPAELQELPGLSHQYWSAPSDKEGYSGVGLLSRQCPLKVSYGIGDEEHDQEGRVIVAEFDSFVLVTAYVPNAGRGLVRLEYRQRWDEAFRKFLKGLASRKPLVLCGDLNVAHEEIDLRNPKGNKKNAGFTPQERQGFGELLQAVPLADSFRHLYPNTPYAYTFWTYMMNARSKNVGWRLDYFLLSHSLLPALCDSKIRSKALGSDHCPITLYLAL
Description: The apurinic/apyrimidinic endonuclease APE1 is the primary mammalian enzyme responsible for the removal of abasic (or AP) sites in DNA and functions centrally in the base excision DNA repair (BER) pathway. […] Thus, targeting APE1 could improve the efficacy of current treatment paradigms by promoting selective sensitization or protection of diseased and normal cells, respectively. This secondary Radiotracer Incision Assay was implemented to validated hits from the primary screen (AID 2517).
Recombinant wild type APE1 protein was purified as previously described (Erzberger et al., NAR, 1998). Fifty pg of APE1 (~140 pM) was incubated without (positive control containing 1% DMSO) or with 100 microM of the indicated inhibitor at room temperature in RIA buffer (50 mM Tris pH 7.5, 25 mM NaCl, 1mM MgCl2, 1 mM DTT, 0.01% Tween -20) for 15 min. One-half pmol of 32P 5'-radiolabeled AP-DNA substrate (18 mer) was added to a 10 microL final volume (see Wilson et al., JBC, 1995), and the reactions were incubated at 37 °C for 5 min and stopped by adding stop buffer (0.05% Bromophenol blue/ Xylene cyanol dissolved in 95% formamide, 20 mM EDTA) and heating at 950C for 10 min. Intact substrate was separated from incised product on a 15% polyacrylamide denaturing gel in tris boric acid EDTA buffer. Following electrophoresis, the gel was subjected to standard phosphoimager analysis using the ImageQuant 5.2 software, and the percent incision activity (amount of substrate converted to product) was calculated.
With CC(=O)Nc1sc2c(c1-c1nc(-c3ccccc3)cs1)CCN(C(C)C)C2 the Potency was 3 µM (active).
For CC(=O)Nc1sc2c(c1-c1nc3ccccc3o1)CCN(C(C)C)C2, the Potency was 13 µM (active).
O=C(Nc1sc2c(c1-c1nc3ccccc3s1)CCNC2)C(F)F was tested, and the Potency was 4 µM (active).
For CC(=O)Nc1sc2c(c1-c1nc3ccccc3s1)CCNC2, the Potency was 5 µM (active).
In the case of CC(=O)Nc1sc2c(c1-c1nc3ccccc3s1)CCCN(C(C)C)C2, the Potency is reported as 14 µM (active).
In the case of CC(=O)Nc1sc2c(c1-c1nc3ccccc3s1)CCS(=O)(=O)C2, the Potency is reported as 77 µM (active).
For CC(=O)Nc1sc2c(c1-c1nc3ccccc3s1)CCCNC2, the Potency was 7 µM (active).
With CC(=O)Nc1sc2c(c1-c1nc3ccccc3s1)CCN(C(C)C)C2 the Potency was 19 µM (active).
CC(=O)Nc1sc2c(c1-c1nc3ccccc3s1)CCN(C(C)C)CC2 was tested, and the Potency was 13 µM (active).
For CC(=O)Nc1sc2c(c1-c1nc3ccccc3s1)CCN(C(C)=O)C2, the Potency was 5 µM (active).
For CC(=O)Nc1sc2c(c1-c1nc3ccccc3s1)CCN(C)C2, the Potency was 5 µM (active).
For CC(=O)Nc1sc2c(c1-c1nc3ccccc3s1)CN(C(C)C)C2, the Potency was 4 µM (active).
